Measured values as given in PubChem BioAssay.
Records with an inconclusive call do not appear. For some assays here: Entries with a potency or affinity are not part of this list. Active and inactive are the calls of the source. Unless noted, cut-off not given; nearly all actives show AC50 up to about 30 µM.

How the values were obtained:
[1] = suppressors of polyQ aggregation in yeast, 75Q-TubU reporter (AID 1593); conditions: Yeast 75Q polyglutamine aggregation reporter
[2] = rescue of polyQ-huntingtin neuronal dysfunction in worms, whole organism, C. elegans mechanosensory neurons, N-terminal huntingtin (AID 1599); conditions: touch response, stronger effect = higher value
[3] = inhibitors of mitochondrial cytochrome c release, biochemical, purified mitochondria (AID 1603); conditions: stronger effect = lower value;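 further: mouse liver mitochondria challenged with calcium chloride; signal normalized to the plate average as 100%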
[4] = inhibitors of polyQ protein aggregation (AID 1604); conditions: polyglutamine-induced protein aggregation inhibition assay; stronger effect = higher value; tested at 2.5 µM
[5] = enhancers of glutamate uptake in motor neurons, MN-1 cell line (AID 1612); conditions: MN-1 motor neuron cells, stronger effect = higher value;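 further: tested at 1 µM final; 0% = mean of DMSO vehicle wells on each plate; positive means more glutamate uptake than control and negative means less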
[6] = reducers of polyQ inclusions in PC12 cells, cell-based, NGF-treated PC12, GFPQ80 (AID 1614); conditions: PC12 NGF-treated GFP-polyQ80 inclusion reduction;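 further: lower means fewer inclusions and 0 means no inclusions at all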
[7] = suppressors of polyglutamine aggregation in yeast, 75Q-TubH (AID 1616); conditions: S. cerevisiae 75Q-TubH polyglutamine aggregation suppression; stronger effect = higher value
[8] = growth inhibition of DIPG glioma cells, dose response, cell-based, SU-DIPG-IV, MIPE4.0, CellTiter-Glo, qHTS (AID 1347063); conditions: SU-DIPG-IV viability, CellTiter-Glo ATP luminescence;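 further: compound exposure lasted 48 hours before the viability readout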
[9] = viability loss in pontine glioma line – cell-based, SU-DIPG-XXV, MIPE5.0, CellTiter-Glo, qHTS, dose response (AID 1347065; cut-off not given, nearly all actives have AC50 up to about 26 µM;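 further: cells exposed to compound for 48 hours before ATP readout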); conditions: CellTiter-Glo ATP luminescence
[10] = target: Mitogen-activated protein kinase 7 (Homo sapiens) (UniProt Q13164); test: ERK5 transactivation activators in reporter cells, primary screen, cell-based, HTS (AID 1508626;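 active means luciferase signal above three times the same-plate solvent-only control wells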;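 further: luciferase driven by Gal4-ERK5 fusion binding five Gal4 sites before minimal TATA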); conditions: HeLa Gal4-ERK5 transactivation, 18 h, at 5 µM, stronger effect = higher value
[11] = inhibitors of Cryptococcus chitosan production, flow cytometry, Cibacron Brilliant Red staining (AID 1347148; call rule not given here;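 further: compound exposure lasted three days at 37 degrees C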); conditions: Cryptococcus neoformans chitosan, stronger effect = lower value; at 10 µM unless noted
[12] = LFS_MB_1R medulloblastoma cell growth inhibition, synergistic combos for chromothripsis tumors, cisplatin or BGB combos (AID 1671452; in the data active means inhibition above about 80%;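 further: cells exposed for 96 hours before readout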); conditions: LFS_MB_1R medulloblastoma cells, stronger effect = higher value
[13] = CRL2098 osteosarcoma cell growth inhibition, synergistic combos for chromothripsis tumors, BGB or cisplatin IC20 combos (AID 1671454; in the data active means inhibition above about 80%;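 further: cells exposed for 96 h before readout; 0% = vehicle DMSO and 100% = killing by high DMSO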); conditions: CRL2098 osteosarcoma cells, drug combinations, stronger effect = higher value
[14] = MDA-MB-436 breast carcinoma cell growth inhibition, synergistic combos for chromothripsis tumors, BGB or cisplatin combos (AID 1671458; call rule not given here;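 further: cells exposed for 96 hours; 0% = vehicle DMSO and 100% = killing by high DMSO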); conditions: MDA-MB-436 breast carcinoma growth inhibition, drug combinations, stronger effect = higher value
[15] = growth inhibition of BT084 medulloblastoma cells, cell-based, ICGC_MB145, cisplatin and BGB IC40 combos (AID 1671461; in the data active means inhibition above about 80%;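 further: cells exposed to drugs for 96 hours; 0% = vehicle DMSO and 100% = high DMSO full killing control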); conditions: drug combinations, stronger effect = higher value
[16] = growth inhibition of RCMB18 medulloblastoma cells, cell-based, cisplatin and BGB IC40 combos (AID 1671462; in the data active means inhibition above about 80%;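 further: cells exposed to compound for four days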); conditions: stronger effect = higher value
[17] = growth inhibition of CRL1545 osteosarcoma cells, cell-based, cisplatin and BGB IC20 combos (AID 1671464; in the data active means inhibition above about 80%;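 further: cells exposed to compound for 96 hours before readout; 0% = vehicle DMSO and 100% = high DMSO killing control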); conditions: stronger effect = higher value
[18] = measured here: combination with cisplatin, at 0.5 µM

Mitogen-activated protein kinase 7 (Homo sapiens), sequence (Q13164 whole entry, looked up, the tested form may be a part): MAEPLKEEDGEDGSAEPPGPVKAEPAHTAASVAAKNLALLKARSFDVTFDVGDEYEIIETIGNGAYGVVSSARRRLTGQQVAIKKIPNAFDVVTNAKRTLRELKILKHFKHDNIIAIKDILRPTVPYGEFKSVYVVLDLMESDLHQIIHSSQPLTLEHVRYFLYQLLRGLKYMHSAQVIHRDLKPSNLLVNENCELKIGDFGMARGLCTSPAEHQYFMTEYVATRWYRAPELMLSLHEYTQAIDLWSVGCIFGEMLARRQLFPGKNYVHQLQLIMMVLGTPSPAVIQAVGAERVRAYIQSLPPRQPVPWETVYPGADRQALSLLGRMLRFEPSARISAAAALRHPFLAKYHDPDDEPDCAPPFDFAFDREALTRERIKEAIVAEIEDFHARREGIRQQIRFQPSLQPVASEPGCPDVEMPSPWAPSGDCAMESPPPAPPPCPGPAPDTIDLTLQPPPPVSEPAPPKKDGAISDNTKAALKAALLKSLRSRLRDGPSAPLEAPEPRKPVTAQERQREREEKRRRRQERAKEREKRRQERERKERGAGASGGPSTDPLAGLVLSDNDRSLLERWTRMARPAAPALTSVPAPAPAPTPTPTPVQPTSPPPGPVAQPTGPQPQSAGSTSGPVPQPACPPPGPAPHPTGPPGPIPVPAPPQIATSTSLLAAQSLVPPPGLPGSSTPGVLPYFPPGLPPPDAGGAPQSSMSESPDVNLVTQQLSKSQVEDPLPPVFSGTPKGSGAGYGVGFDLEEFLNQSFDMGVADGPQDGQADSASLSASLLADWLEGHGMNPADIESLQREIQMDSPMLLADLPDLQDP

COc1ccc([C@@H]2CC(=O)c3c(O)cc(O[C@@H]4O[C@H](CO[C@H]5O[C@@H](C)[C@H](O)[C@@H](O)[C@H]5O)[C@@H](O)[C@H](O)[C@H]4O)cc3O2)cc1O
score [1]: 1.13
rescue above control [2]: -5.33
cytochrome c release ratio [3]: 0.96
inhibition of aggregation [4]: 83.3%
glutamate uptake change [5]: 7.48%
inclusion score [6]: 2
aggregation suppression score [7]: 1.41

NC(=O)Nc1sc(-c2ccc(F)cc2)cc1C(N)=O
AC50 [8]: 1.05 µM (active)
AC50 [9]: 7.42 µM (active)

COC(=O)C(N)CS (centres undefined)
score [1]: 1.37
rescue above control [2]: -5.25
cytochrome c release ratio [3]: 1.33
inhibition of aggregation [4]: 74.2%
glutamate uptake change [5]: 10.6%
inclusion score [6]: 2
aggregation suppression score [7]: 1.19

CC1(C)C2CC[C@]3(C)C(C(=O)C=C4[C@H]5C[C@@](C)(C(=O)O)CC[C@]5(C)CC[C@]43C)[C@@]2(C)CC[C@@H]1O (some centres undefined)
score [1]: 2.14
rescue above control [2]: 0.7
cytochrome c release ratio [3]: 1.2
inhibition of aggregation [4]: 25.5%
glutamate uptake change [5]: -60.4%
inclusion score [6]: 2
aggregation suppression score [7]: 0.949

CC(=O)O[C@@H]1CC2C(C)(C)C(=O)C=C[C@]2(C)C2CC[C@@]3(C)[C@H](c4ccoc4)OC(=O)[C@H]4O[C@]43[C@@]21C (some centres undefined)
score [1]: 0.97
rescue above control [2]: -3.01
cytochrome c release ratio [3]: 1.1
inhibition of aggregation [4]: 36%
glutamate uptake change [5]: -11.6%
inclusion score [6]: 2
aggregation suppression score [7]: 0.57

C1CCN2C[C@H]3C[C@H](CN4CCCC[C@@H]34)[C@H]2C1
score [1]: 1.18
rescue above control [2]: -2.03
cytochrome c release ratio [3]: 1.05
inhibition of aggregation [4]: 26.9%
glutamate uptake change [5]: 8.14%
inclusion score [6]: 2
aggregation suppression score [7]: 1.49

C[N+]1(C)C2CC(OC(=O)[C@@H](CO)c3ccccc3)CC1C1OC12 (some centres undefined)
score [1]: 1.45
rescue above control [2]: -0.68
cytochrome c release ratio [3]: 0.94
inhibition of aggregation [4]: 47.9%
glutamate uptake change [5]: -7.1%
inclusion score [6]: 2
aggregation suppression score [7]: 1.44

CC1CCC2(OC1)OC1CC3C4CC[C@H]5C[C@@H](O)CC[C@]5(C)C4CC(=O)[C@]3(C)C1C2C (some centres undefined)
score [1]: 1.42
rescue above control [2]: -2.31
cytochrome c release ratio [3]: 1.08
inhibition of aggregation [4]: 27.8%
glutamate uptake change [5]: 2.67%
inclusion score [6]: 2
aggregation suppression score [7]: 1.27

O=C1C(Cl)=C(NCCN2CCOCC2)C(=O)c2ncccc21
AC50 [8]: 4.69 µM (active)
AC50 [9]: 6.61 µM (active)

CC(=O)[C@@]1(O)CCC2C3C=C(Cl)C4=CC(=O)[C@@H]5CC5[C@]4(C)C3CC[C@@]21C (some centres undefined)
score [1]: 0.81
rescue above control [2]: 12.8
cytochrome c release ratio [3]: 1.45
inhibition of aggregation [4]: 9.8%
glutamate uptake change [5]: -5.81%
inclusion score [6]: 2
aggregation suppression score [7]: 0.681

CC1=C2C(=CO[C@H](C)[C@H]2C)C(=O)C(C(=O)O)=C1O
score [1]: 0.74
cytochrome c release ratio [3]: 0.99
inhibition of aggregation [4]: 68.3%
glutamate uptake change [5]: 33.3%
inclusion score [6]: 2
aggregation suppression score [7]: 0.187
luciferase signal [10]: 52 AU (inactive)

CCCC(=O)Nc1ncnc2c1ncn2C1O[C@@H]2COP(=O)(O)O[C@H]2[C@H]1OC(=O)CCC (some centres undefined)
score [1]: 1.26
rescue above control [2]: 1.51
cytochrome c release ratio [3]: 0.87
inhibition of aggregation [4]: 77.8%
glutamate uptake change [5]: 4.01%
inclusion score [6]: 2
aggregation suppression score [7]: 1.79

CC(C)Oc1ccc2c(=O)cc(-c3ccccc3)oc2c1
score [1]: 0.68
rescue above control [2]: 6.51
cytochrome c release ratio [3]: 0.9
inhibition of aggregation [4]: 12.7%
glutamate uptake change [5]: -13.2%
inclusion score [6]: 2
aggregation suppression score [7]: 0.599

CC(C)[C@H](CO)Nc1nc(Nc2cccc(Cl)c2)c2ncn(C(C)C)c2n1
AC50 [8]: 14.8 µM (active)
AC50 [9]: 7.42 µM (active)

O=C1Nc2ccc(I)cc2/C1=C/c1cc(Br)c(O)c(Br)c1
fold fluorescence [11]: 4.68 [at 96 µM] (inactive)

COc1cc(OC)c(NC(=O)Nc2cc(C)on2)cc1Cl
outcome [8]: inactive
outcome [9]: inactive

COc1cc2nccc(Oc3ccc(NC(=O)Nc4ccc(F)cc4F)c(F)c3)c2cc1OC
AC50 [9]: 3.32 µM (active)

O=C(O)c1ccc(-c2c[nH]c3ncc(-c4ccccc4)cc23)cc1C1CCCC1
AC50 [8]: 0.372 µM (active)
outcome [9]: inactive

N#Cc1c(O)c2c(-c3ccc(-c4ccccc4O)cc3)csc2[nH]c1=O
outcome [8]: inactive
outcome [9]: inactive

CCc1c2c(nc3ccc(O)cc13)-c1cc3c(c(=O)n1C2)COC(=O)[C@]3(O)CC
AC50 [8]: 0.0296 µM (active)
inhibition ([12]; at 0.5 µM): 74.1% (inactive)
inhibition ([12]; measured here: combination with BGB IC40, at 0.05 µM): -7.58%
inhibition [12, 18]: 77.6%
inhibition ([12]; measured here: combination with cisplatin, at 5 µM): 86.6%
inhibition ([13]; at 0.5 µM): 57.3% (inactive)
inhibition ([13]; measured here: combination with BGB at IC20, at 0.5 µM): 88.7%
inhibition ([13]; measured here: combination with cisplatin at IC20, at 0.5 µM): 37.4%
inhibition ([14]; at 0.5 µM): 72.1% (inactive)
inhibition ([14]; measured here: BGB combination, at 0.5 µM): 67%
inhibition ([14]; measured here: BGB combination, at 5 µM): 73.3%
inhibition ([14]; measured here: cisplatin combination, at 0.5 µM): 71.2%
inhibition ([14]; measured here: cisplatin combination, at 5 µM): 84.4%
inhibition ([15]; at 0.5 µM): 5.49% (inactive)
inhibition ([15]; cisplatin combination, at 0.5 µM): 45.3%
inhibition ([15]; cisplatin combination, at 5 µM): 33.9%
inhibition ([15]; measured here: BGB IC40 combination 0.05 uM, at 0.05 µM): -2.99%
inhibition ([15]; single agent, at 5 µM): 52.7%
inhibition ([16]; at 0.5 µM): 30.1% (inactive)
inhibition ([16]; cisplatin combo, at 5 µM): 67.1%
inhibition ([16]; measured here: BGB IC40 combination, at 0.05 µM): -24.6%
inhibition [16, 18]: 61.9%
inhibition ([16]; single agent, at 5 µM): 62.2%
inhibition ([17]; at 0.5 µM): 93.7% (active)
inhibition ([17]; measured here: with BGB IC20 combination, at 0.5 µM): 98.1%
inhibition ([17]; measured here: with cisplatin IC20 combination, at 0.5 µM): 91.2%
inhibition ([17]; single agent, at 0.05 µM): 16.8%
inhibition ([17]; single agent, at 5 µM): 99.8%
